Test results reported in PubChem BioAssay (NCATS).
Inconclusive results are not listed. Calls of active or inactive are those of the source. The call rests on the fitted dose curve; in most records, active means well fitted cell-killing curve with a large enough effect; inconclusive means small, poorly fitted or top-dose-only effect; inactive means flat fitted curve, though single readings scatter.

experiment: Cellular viability qHTS for adrenocortical cancer (ACC) cell line SW-13 (AID 1963989); details: SW-13 ACC cells viability, CellTiter-Glo, 48 h; activity (max response): active compounds read low; further: nearly all actives have a fitted effect of over 65% in size;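 on activity (max response): cells grown in serum-free medium with ITS supplement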
Outline: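 Compound titrations (up to 46 uM final, in DMSO) were applied to SW-13 cells for 48 h at 37C/5% CO2. Reading used CellTiter-Glo after 20 min at room temperature; fitted curves yielded IC50 and efficacy.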
On the % scale 0 is the no-effect control and ±100 the full control effect; potency means the concentration at half of the fitted maximal effect.

| Compound | activity (max response) | Potency |
| --- | --- | --- |
| CCOP(=O)(NC(C)C)Oc1ccc(SC)c(C)c1 (stereo not drawn) | -12.8% (inactive) | – |
| CCC(COC(=O)c1cc(OC)c(OC)c(OC)c1)(c1ccccc1)N(C)C (stereo not drawn) | -2.65% (inactive) | – |
| ClCCCN1CCN(c2cccc(Cl)c2)CC1 | -6.01% (inactive) | – |
| O=[N+]([O-])c1c(Cl)c(Cl)cc(Cl)c1Cl | -0.162% (inactive) | – |
| C[C@]12CC[C@H]3[C@@H](CCC4=CC(=O)CC[C@@H]43)[C@@H]1CC[C@@H]2OC(=O)CCc1ccccc1 | -0.27% (inactive) | – |
| CCC(=O)O[C@H]1CC[C@H]2[C@@H]3CCC4=CC(=O)CC[C@]4(C)[C@H]3CC[C@]12C | -15% (inactive) | – |
| CCN(CC)Cc1nccn1-c1ccc([N+](=O)[O-])cc1C(=O)c1ccccc1Cl | -3.26% (inactive) | – |
| CC(C)=CCOc1c2occc2cc2ccc(=O)oc12 | -12.5% (inactive) | – |
| C=C(C)[C@H]1CN[C@H](C(=O)O)[C@H]1CC(=O)O | 7.33% (inactive) | – |
| CC(CC(C#N)(c1ccccc1)c1ccccc1)N(C)C (stereo not drawn) | -32% (inactive) | – |
| O=C1OC(CCN2CCCCC2)OC1(c1ccccc1)c1ccccc1 (stereo not drawn) | 2.23% (inactive) | – |
| CCCN1CCC[C@@H]2Cc3[nH]ncc3C[C@H]21 | 1.08% (inactive) | – |
| C/C(O)=C(\C#N)C(=O)Nc1cc(Br)ccc1Br | -6.51% (inactive) | – |
| CN(C)CCc1c[nH]c2ccc(O)cc12 | 2.14% (inactive) | – |
| C[C@H](CN1CCOCC1)C(C(=O)N1CCCC1)(c1ccccc1)c1ccccc1 | -12.8% (inactive) | – |
| COc1ccc2c(C(=O)c3ccc(Cl)cc3)c(C)n(CC(=O)O)c2c1 | 8.1% (inactive) | – |
| CCc1cc2c(s1)-n1c(C)nnc1CN=C2c1ccccc1Cl | 12.2% (inactive) | – |
| S=C(SSC(=S)N1CCCCC1)N1CCCCC1 | -0.757% (inactive) | – |
| COc1cc([C@@H]2c3cc4c(cc3[C@@H](O)C3COC(=O)C32)OCO4)cc(OC)c1O (stereo partly drawn) | – | 316 nM (active) |

| Compound | activity (max response) | Potency |
| --- | --- | --- |
| Oc1ccc([C@H]2CNCc3c2ccc(O)c3O)cc1O | -10.4% (inactive) | – |
| CC(C)c1c(CN(C)C(C)Cc2ccccc2)n(C)n(-c2ccccc2)c1=O (stereo not drawn) | 5.24% (inactive) | – |
| CNC(C)Cc1ccccc1OC (stereo not drawn) | -2.94% (inactive) | – |
| Clc1ccc(C(c2ccc(Cl)cc2)C(Cl)(Cl)Cl)cc1 | 4.08% (inactive) | – |
| CCOP(=S)(OCC)Oc1ccc2c(C)c(Cl)c(=O)oc2c1 | 7.58% (inactive) | – |
| O=C(O)CCCOc1ccc(Cl)cc1Cl | -0.391% (inactive) | – |
| CN1C[C@@H](NS(=O)(=O)N(C)C)C[C@@H]2c3cccc4c3c(cn4C)C[C@H]21 | -2.7% (inactive) | – |
| OC(c1ccccc1)(c1ccccc1)C1CCNCC1 | 1.1% (inactive) | – |
| Nc1ccc(N)cc1 | 5.64% (inactive) | – |
| O=S(=O)(O)C(F)(F)C(F)(F)C(F)(F)C(F)(F)F | 12.3% (inactive) | – |
| CC1(C)CC/C(=C/c2ccc(Cl)cc2)C1(O)Cn1cncn1 (stereo not drawn) | 3.72% (inactive) | – |
| Cc1sc2c(c1C)C(c1ccc(Cl)cc1)=NC(CC(N)=O)c1nnc(C)n1-2 (stereo not drawn) | -21.6% (inactive) | – |
| CC(C)[N+](C)(CCC(C(N)=O)(c1ccccc1)c1ccccc1)C(C)C | 1.8% (inactive) | – |
| COP(=S)(OC)SCN1C(=O)c2ccccc2C1=O | 6.58% (inactive) | – |
| O=C(CBr)Nc1ccc(Cl)cc1C(=O)c1ccccc1F | -3.92% (inactive) | – |
| O=c1[nH]c2cc(Cl)ccc2n1C1CCNCC1 | 8.8% (inactive) | – |
| Cc1c(Cl)c(=O)oc2cc(OP(=O)(OCCCl)OCCCl)ccc12 | -15.3% (inactive) | – |
| CCCOC(=O)c1cncn1C(C)c1ccccc1 (stereo not drawn) | 12% (inactive) | – |
| O=C1CN2CCOC2(c2ccccc2Cl)c2cc(Cl)ccc2N1 (stereo not drawn) | -4.14% (inactive) | – |
